# Measurements reported in the supplement of paper PMC8728848.
# Many of the other results were omitted from the sample, so the strongest signals are more common in it than they were.
# Experiments:
# Assay in all cases: glycan array binding signal (z-score within array); higher = stronger binding
# Details in all cases: glycan notation: IUPAC condensed, linker removed
# [1] = tested on: Fuc(a1-2)Gal(b1-3)GalNAc(b1-3)Gal
# Outline: (§1)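 Glycan array data were curated from 3228 arrays in the Consortium for Functional Glycomics database and kept only where the protein sequence was available. Glycan names were converted to IUPAC-condensed notation, and columns mapping to the same glycan were averaged. The binding signal is a within-array Z-score, averaged across arrays of the same protein sequence at different concentrations or buffers and across linkers. Negative Z-scores can be read as non-binding.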
# [2] = tested on: Fuc(a1-2)Gal(b1-3)GlcNAc6S
# Outline: as §1
# [3] = tested on: Fuc(a1-2)Gal(b1-3)GlcNAc(b1-3)GalNAc
# Outline: as §1
# [4] = tested on: Fuc(a1-2)Gal(b1-3)GlcNAc(b1-3)[Fuc(a1-2)Gal(b1-3)GlcNAc(b1-6)]GalNAc
# Outline: as §1
# Fuc(a1-2)Gal(b1-3)GalNAc = tested on: Fuc(a1-2)Gal(b1-3)GalNAc
# Outline: as §1
# [5] = tested on: Fuc(a1-2)Gal(b1-3)GlcNAc(b1-2)Man(a1-3)[Fuc(a1-2)Gal(b1-3)GlcNAc(b1-2)Man(a1-6)]Man(b1-4)GlcNAc(b1-4)[Fuc(a1-6)]GlcNAc
# Outline: as §1
# [6] = tested on: Fuc(a1-2)Gal(b1-3)GlcNAc(b1-3)[Fuc(a1-3)[Gal(b1-4)]GlcNAc(b1-6)]Gal(b1-4)Glc
# Outline: as §1
# [7] = tested on: Fuc(a1-2)Gal(b1-3)GlcNAc(b1-3)[Gal(b1-4)GlcNAc(b1-6)]Gal(b1-4)Glc
# Outline: as §1
# Fuc(a1-2)Gal(b1-3)GlcNAc = tested on: Fuc(a1-2)Gal(b1-3)GlcNAc
# Outline: as §1
# [8] = tested on: Fuc(a1-2)Gal(b1-3)GlcNAc(b1-2)Man(a1-3)[Fuc(a1-2)Gal(b1-3)GlcNAc(b1-2)Man(a1-6)]Man(b1-4)GlcNAc(b1-4)GlcNAc
# Outline: as §1
substance,measurement,setting,value
LcI (Legionella pneumophila),glycan array binding signal (z-score),[1],4.24
same,glycan array binding signal (z-score),[2],1.6
"BambL (Burhholderia ambifaria), Q0B4G1",glycan array binding signal (z-score),[3],-0.211
Epa22,glycan array binding signal (z-score),[3],-0.565
same,glycan array binding signal (z-score),[4],-0.12
"SiiE (Salmonella typhimurium), A0A0H3NVH0",glycan array binding signal (z-score),Fuc(a1-2)Gal(b1-3)GalNAc,-1.18
same,glycan array binding signal (z-score),[5],2.35
"SpGH101 (Streptococcus pneumoniae), Q8DR60",glycan array binding signal (z-score),[6],-0.216
AgI/II Vhelical-GFP (Streptococcus mutans),glycan array binding signal (z-score),[3],-0.178
same,glycan array binding signal (z-score),[7],-0.296
"Wza (Escherichia coli), P0A930",glycan array binding signal (z-score),Fuc(a1-2)Gal(b1-3)GlcNAc,0.769
AgI/IIC123-GFP (Streptococcus mutans),glycan array binding signal (z-score),[1],-0.278
same,glycan array binding signal (z-score),[8],-0.189
